The text below walks through data of the antibiotic and cytotoxicity screens of Wong et al. (2023).

The whole screen tested about 39,000 compounds, of which about 1,500 (3.8%) were called active. This is one part of a sample in which actives are shown more often than they occur.

The test system of the assay is HSkMC (human skeletal muscle cells). The assay can be described thus: cytotoxicity call (relative viability < 0.9). The settings on record: 10 µM.
Turning to `NC(=S)c1cnccn1`, the cytotoxicity call is “inactive”.

Take `C[C@@H]1CCCCO[C@H](CN(C)C(=O)c2ccccc2)[C@H](C)CN([C@@H](C)CO)C(=O)c2cc(NC(=O)Nc3ccc(F)cc3)ccc2O1`: the cytotoxicity call is “inactive”.

For the compound `C[C@@H]1CN([C@H](C)CO)C(=O)c2c(c3ccccc3n2C)-c2ccccc2CO[C@H]1CN(C)C(=O)Nc1ccc(-c2ccccc2)cc1`, the cytotoxicity call is “inactive”.

Turning to `C[C@@H]1CN([C@H](C)CO)C(=O)c2cc(NS(=O)(=O)c3ccc(Cl)cc3)ccc2O[C@@H]1CN(C)Cc1ccc(-c2ccccc2)cc1`, the cytotoxicity call is “active”.

On to `COc1ccc(NC(=O)Nc2ccc3c(c2)C(=O)N([C@H](C)CO)C[C@H](C)[C@@H](CN(C)C(=O)NC2CCCCC2)OCCCC[C@@H](C)O3)cc1`, for which the cytotoxicity call is “inactive”.

Take `C[C@H]1CCCCO[C@@H](CN(C)C(=O)Nc2ccc(C(F)(F)F)cc2)[C@@H](C)CN([C@@H](C)CO)C(=O)c2cc(NS(C)(=O)=O)ccc2O1`: the cytotoxicity call was “inactive”.

As to `COc1ccc2c(c1)n(CCN)c(=O)n2C(=O)[C@@H]1C[C@H](C)CC[C@H]1C(C)C`, the cytotoxicity call was “active”.

Regarding `COc1cccc(-c2ccc3c(c2)O[C@@H](CN(C)C(=O)C2CCOCC2)[C@@H](C)CN([C@@H](C)CO)S3(=O)=O)c1`, the cytotoxicity call is “inactive”.

Consider `C[C@@H]1CN([C@H](C)CO)S(=O)(=O)c2ccc(C3=CCCC3)cc2O[C@H]1CN(C)S(=O)(=O)c1cn(C)cn1`, for which the cytotoxicity call is “inactive”.

Take `C[C@H](CO)N1C[C@H](C)[C@H](CN(C)S(=O)(=O)c2ccc(C(F)(F)F)cc2)OCc2ccccc2-c2ccccc2C1=O`: the cytotoxicity call is “inactive”.

In the case of `C[C@H]1CN([C@@H](C)CO)C(=O)Cc2cc(NC(=O)Cc3cn(C)c4ccccc34)ccc2O[C@@H]1CN(C)Cc1ccc(C(F)(F)F)cc1`, the cytotoxicity call is “active”.

On to `O=C(O)CCNC(=O)c1ccccc1` [listing 2 of 2 here], for which the cytotoxicity call is “inactive”.

Regarding `CC(C)C[C@H]1NC(=O)[C@@H](CCCN)NC(=O)[C@H](C(C)C)NC(=O)[C@H]2CCCN2C(=O)[C@@H](Cc2ccccc2)NC(=O)[C@@H](CC(C)C)NC(=O)[C@@H](CCCN)NC(=O)[C@H](C(C)C)NC(=O)[C@H]2CCCN2C(=O)[C@@H](Cc2ccccc2)NC1=O`, the cytotoxicity call was “active”.

`CC1(C)C(=O)C=CC2(C)C1C=CC1(C)C2CCC2(C)C(c3ccoc3)OC(=O)C3OC312` (configuration not stated): the cytotoxicity call was “active”.

Regarding `C[C@@H]1CN([C@H](C)CO)C(=O)c2cc(NC(=O)Nc3ccc(F)cc3)ccc2O[C@@H]1CN(C)Cc1ccc(Oc2ccccc2)cc1`, the cytotoxicity call was “active”.

`CC(=O)N(C)C[C@@H]1Oc2ncc(C#CC(C)(C)O)cc2C(=O)N([C@@H](C)CO)C[C@H]1C`: the cytotoxicity call was “inactive”.

Consider `CC(=O)N1CCN(C(=O)Cc2ccc(S(C)(=O)=O)cc2)C[C@@H](O)C1`, for which the cytotoxicity call is “inactive”.

As for `COc1ccc2c3c([nH]c2c1)[C@@H](CO)N(Cc1ccccc1)C[C@]13CCN(CC1)C(=O)Nc1cccc(c1)F`, the cytotoxicity call was “inactive”.

Turning to `C[C@@H]1CN([C@@H](C)CO)C(=O)c2cc(NC(=O)CCC(F)(F)F)ccc2O[C@@H](C)CCCCO[C@@H]1CN(C)C(=O)Nc1ccc(C(F)(F)F)cc1`, the cytotoxicity call was “inactive”.

Regarding `CCCc1nc2c(C)cc(-c3nc4ccccc4n3C)cc2n1Cc1ccc(-c2ccccc2C(=O)O)cc1`, the cytotoxicity call was “inactive”.

For `Cc1cc(C(C)(C)C)c(O)c(C(C)(C)C)c1`, the cytotoxicity call was “active”.

Turning to `C[C@@H]1CN([C@@H](C)CO)C(=O)Cc2cc(NC(=O)Nc3cccc4ccccc34)ccc2O[C@@H]1CN(C)C(=O)Nc1ccc(C(F)(F)F)cc1`, the cytotoxicity call was “active”.

On to `COc1ccc2c3c([nH]c2c1)[C@H](CO)N(Cc1ccccc1)C[C@]13CCN(CC1)C(=O)Nc1cccc(c1)F`, for which the cytotoxicity call was “inactive”.

In the case of `C[C@H](CO)N1C[C@H](C)[C@H](CN(C)Cc2ccc(C(=O)O)cc2)Oc2ccc(NS(=O)(=O)c3cn(C)cn3)cc2C1=O`, the cytotoxicity call is “inactive”.

Take `C[C@@H]1CCCCO[C@@H](CN(C)C(=O)Nc2cccc3ccccc23)[C@@H](C)CN([C@H](C)CO)C(=O)c2cc(NS(=O)(=O)c3cn(C)cn3)ccc2O1`: the cytotoxicity call is “inactive”.

As for `CO[C@H]1O[C@H](CO)[C@@H](OC(=O)Nc2cccc(F)c2)[C@H](OC(=O)Nc2ccccc2-c2ccccc2)[C@@H]1OC(=O)Nc1ccccc1-c1ccccc1`, the cytotoxicity call is “active”.

For the compound `CN1CCN(C(=O)C[C@@H]2CC[C@H](NC(=O)Cc3ccccn3)[C@@H](CO)O2)CC1`, the cytotoxicity call is “inactive”.

On to `O=C(O)CCNC(=O)c1ccccc1` [listing 1 of 2 here], for which the cytotoxicity call is “inactive”.

Regarding `O=C(C[C@H]1CC[C@@H](NC(=O)Cc2ccccn2)[C@H](CO)O1)NCCCN1CCOCC1`, the cytotoxicity call was “inactive”.

In the case of `C[C@H]1CN([C@@H](C)CO)C(=O)c2cccc(NC(=O)CCCCCC(=O)Nc3ccccc3N)c2O[C@H]1CN(C)Cc1ccc(Cl)c(Cl)c1`, the cytotoxicity call is “active”.

In the case of `C[C@@H]1CN([C@H](C)CO)C(=O)c2cc(NC(=O)Nc3ccc(C(F)(F)F)cc3)ccc2O[C@@H]1CN(C)S(=O)(=O)c1ccc(F)cc1`, the cytotoxicity call is “active”.

Consider `CC(C)NC(=O)Nc1ccc2c(c1)C(=O)N([C@@H](C)CO)C[C@@H](C)[C@H](CN(C)CC1CCCCC1)OCCCC[C@@H](C)O2`, for which the cytotoxicity call is “inactive”.

As to `C[C@H]1CCCCO[C@@H](CN(C)C(=O)Nc2ccc3c(c2)OCO3)[C@@H](C)CN([C@@H](C)CO)C(=O)c2cc(NS(=O)(=O)c3cccs3)ccc2O1`, the cytotoxicity call was “inactive”.

As for `COc1ccc(NC(=O)Nc2ccc3c(c2)CC(=O)N([C@H](C)CO)C[C@@H](C)[C@H](CN(C)Cc2ccc(C(F)(F)F)cc2)O3)cc1`, the cytotoxicity call is “inactive”.

As to `COc1ccc(S(=O)(=O)Nc2ccc3c(c2)C(=O)N([C@@H](C)CO)C[C@H](C)[C@H](CN(C)Cc2ccc(Cl)c(Cl)c2)O3)cc1`, the cytotoxicity call is “inactive”.

With `COCC#Cc1cnc2c(c1)C(=O)N([C@@H](C)CO)C[C@@H](C)[C@@H](CN(C)S(=O)(=O)c1cn(C)cn1)O2`, the cytotoxicity call was “inactive”.

For the compound `COc1ccc2c(-c3ccc(Cl)cc3)c(C)oc2c1`, the cytotoxicity call was “inactive”.

For the compound `C[C@@H]1CCCCO[C@H](CN(C)C(=O)CCC(F)(F)F)[C@H](C)CN([C@H](C)CO)C(=O)c2cc(NC(=O)CCC(F)(F)F)ccc2O1`, the cytotoxicity call is “inactive”.

For `CCOC(=O)[C@H]1C/C=C/C[C@H](C(=O)OCC)C(=O)O[C@H]2[C@@H](OC)O[C@H](CO)[C@@H](OC(=O)c3ccc(Br)cc3)[C@@H]2OC1=O`, the cytotoxicity call is “inactive”.

`COc1ccc(S(=O)(=O)Nc2ccc3c(c2)C(=O)N([C@@H](C)CO)C[C@H](C)[C@H](CN(C)Cc2ccncc2)O3)cc1`: the cytotoxicity call is “inactive”.

As for `C[C@@H]1CN([C@@H](C)CO)S(=O)(=O)c2ccc(-c3ccc(F)cc3)cc2O[C@@H]1CN(C)S(C)(=O)=O`, the cytotoxicity call was “inactive”.

Regarding `COc1ccc([Si](C)(C)[C@H]2[C@H](CC(=O)N(CCO)Cc3ccccc3)O[C@@]3(C(=O)N(Cc4cccc(N5CCCCC5=O)c4)c4ccccc43)[C@@H]2C)cc1`, the cytotoxicity call was “inactive”.

With `C[C@@H]1CCCCO[C@H](CN(C)Cc2ccc3c(c2)OCO3)[C@H](C)CN([C@H](C)CO)C(=O)c2cc(NC(=O)Nc3cccc4ccccc34)ccc2O1`, the cytotoxicity call was “active”.

For the compound `C[C@@H]1CN([C@@H](C)CO)C(=O)CCCn2nncc2CO[C@H]1CN(C)C(=O)c1cc(-c2ccccc2)on1`, the cytotoxicity call was “inactive”.

For the compound `COc1ccc(-c2cnc3c(c2)C(=O)N([C@H](C)CO)C[C@H](C)[C@H](CN(C)S(=O)(=O)c2cccs2)O3)cc1`, the cytotoxicity call was “inactive”.

Regarding `C[C@@H]1CN([C@H](C)CO)C(=O)c2cc(NC(=O)CCCN(C)C)ccc2O[C@H]1CN(C)S(=O)(=O)c1ccccc1`, the cytotoxicity call is “inactive”.

`Cc1noc(C)c1NC(=O)Nc1ccc2c(c1)C(=O)N([C@@H](C)CO)C[C@H](C)[C@@H](CN(C)C(=O)Nc1c(C)noc1C)OCCCC[C@H](C)O2`: the cytotoxicity call is “inactive”.

Turning to `Cc1ccc(S(=O)(=O)N(C)C[C@@H]2Oc3ccc(NC(=O)Nc4ccc(C(F)(F)F)cc4)cc3CC(=O)N([C@@H](C)CO)C[C@H]2C)cc1`, the cytotoxicity call is “active”.

As for `COc1ccc(NC(=O)Nc2ccc3c(c2)C(=O)N([C@H](C)CO)C[C@@H](C)[C@H](CN(C)Cc2ccc(Cl)c(Cl)c2)OCCCC[C@@H](C)O3)cc1`, the cytotoxicity call was “active”.

On to `O=C1CN(S(=O)(=O)Cc2ccccc2)C[C@@H]2[C@H](c3ccc(C#Cc4ccc(F)cc4)cc3)[C@H](CO)N12`, for which the cytotoxicity call is “active”.

`Cl.OC(c1cc(C(F)(F)F)nc2c(C(F)(F)F)cccc12)C1CCCCN1` (configuration not stated): the cytotoxicity call was “active”.

For the compound `C[C@H](CO)N1C[C@H](C)[C@@H](CN(C)Cc2ccc(-c3ccccc3)cc2)Oc2ccc(NC(=O)Nc3cccc4ccccc34)cc2CC1=O`, the cytotoxicity call was “inactive”.

As for `C[C@H](CO)N1C[C@H](C)[C@H](CN(C)S(C)(=O)=O)Oc2ccc(NC(=O)Nc3ccc(C(F)(F)F)cc3)cc2CC1=O`, the cytotoxicity call is “inactive”.

With `COc1cccc(S(=O)(=O)N(C)C[C@H]2OCc3cn(nn3)CCCC(=O)N([C@H](C)CO)C[C@H]2C)c1`, the cytotoxicity call is “inactive”.

Turning to `C[C@H]1CN([C@@H](C)CO)C(=O)Cc2cc(NS(=O)(=O)c3ccc(Cl)cc3)ccc2O[C@@H]1CN(C)Cc1ccc(-c2ccccc2)cc1`, the cytotoxicity call is “inactive”.

`C[C@@H]1CN([C@H](C)CO)C(=O)c2cc(NC(=O)Nc3ccc(F)cc3)ccc2O[C@H]1CN(C)Cc1ccc(Oc2ccccc2)cc1`: the cytotoxicity call was “inactive”.

Take `O=C(O)CN1Cc2ccccc2C1=O`: the cytotoxicity call was “inactive”.

For `O=C(C[C@H]1CC[C@@H]2[C@H](COC[C@H](O)CN2S(=O)(=O)c2ccc(Cl)cc2)O1)NCC1CCCCC1`, the cytotoxicity call was “inactive”.

Consider `Cc1ccc(-c2csc(-c3ccc(CN)cc3)n2)cc1`, for which the cytotoxicity call is “active”.

With `C[C@@H]1CN([C@@H](C)CO)C(=O)c2cc(NC(=O)Cc3ccccc3)ccc2O[C@@H](C)CCCCO[C@@H]1CN(C)C(=O)Nc1ccccc1`, the cytotoxicity call was “inactive”.

With `Cc1noc(C)c1S(=O)(=O)Nc1ccc2c(c1)C(=O)N([C@H](C)CO)C[C@H](C)[C@H](CN(C)C(=O)Nc1ccc(C(F)(F)F)cc1)OCCCC[C@H](C)O2`, the cytotoxicity call is “active”.

For `C[C@@H]1CCCCO[C@@H](CN(C)S(=O)(=O)c2cccs2)[C@H](C)CN([C@@H](C)CO)C(=O)c2cc(NC(=O)Nc3ccc(F)cc3)ccc2O1`, the cytotoxicity call is “inactive”.

Consider `OC[C@@H]1CC[C@@H]2O[C@H](CCc3ccc(C#Cc4ccccc4)cc3)[C@H](n3cc(-c4ccccc4)nn3)C[C@@H]2O1`, for which the cytotoxicity call was “active”.
